Assay outcomes: PubChem BioAssay, National Center for Advancing Translational Sciences (NCATS)
Compounds with a hit are over-represented: about 3.4% of the library has one in this group of screens.
HTT ATP protect: cytoprotection in Huntington HTT-Q103 PC12 cell model. PC12 HTT-Q103 induced, cytoprotection, ATP luminescence, 40 h. Potency, µM (series often up to 56.4 µM), most hits filed as activators. actives 0.14% (n = 230,000); further: nearly all actives have a fitted effect of over 45% in size
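Quantitative HTS on tebufenozide-induced (100 nM) PC12 cells expressing HTTQ103 exon 1–GFP; compounds tested as a concentration series; survival measured via cellular ATP.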
IMPase inh: cell-permeable inhibitors of inositol monophosphatase (IMPase) | inhibition (IP1 accumulation), % at 46.1 µM | CHO-M1 cells, IP1 accumulation, HTRF TR-FRET ratio | AID 901 | 120,000 tested, under 10 active | P97697; active means well fitted curve in the direction sought with a large enough effect in the signal ratio, not every such curve was filed as active; inconclusive means small, poorly fitted or top-dose-only effect, or a change in a side signal; inactive means no such curve, though single readings can be large or run the other way; the % refers to the signal ratio;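 further: cells stimulated with carbachol in lithium chloride buffer; higher means more IMPase inhibition seen as more IP1 and lower FRET ratio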
Target sequence (P97697 whole entry, looked up): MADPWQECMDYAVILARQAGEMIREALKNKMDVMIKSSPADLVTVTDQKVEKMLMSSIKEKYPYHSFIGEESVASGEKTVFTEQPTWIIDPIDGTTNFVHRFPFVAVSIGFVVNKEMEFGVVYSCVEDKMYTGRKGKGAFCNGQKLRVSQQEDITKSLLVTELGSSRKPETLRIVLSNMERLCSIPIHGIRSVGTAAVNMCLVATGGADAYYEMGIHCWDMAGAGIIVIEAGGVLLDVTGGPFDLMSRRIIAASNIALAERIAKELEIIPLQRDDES
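Seeded CHO-M1 cells were dosed with compound at up to 46 uM, stimulated with carbachol for 30 min, then lysed in IP-One detection reagents. Higher IP1 lowers the TR-FRET signal.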
HttQ103 aggreg: reduces HttQ103-GFP aggregates in PC12 cells | Potency, µM (series often up to 46.1 µM), actives largely listed as inhibitors | PC12 HttQ103-GFP aggregates, Acumen cytometry, 40 h | actives 1.1% (n = 220,000); further: nearly all actives have a fitted effect of over 60% in size
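Ecdysone-promoter PC12 model expressing HTT exon 1 Q103 fused to GFP, induced by tebufenozide at 100 nM final. Compounds titrated; aggregates sized 1–25 µm scored on a 488 nm laser cytometer.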
PNC assembly inh: blocks assembly of the perinucleolar compartment; PC3M PTB-GFP, PNC prevalence imaging, 16 h; hits give low values; activity change (PNC), negative = inhibition, % at 10 µM; actives 3.1% (n = 140,000);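 active means readout at or below -70, meaning at least 70% loss of cells showing the perinucleolar compartment, a nuclear body marking cancer cells; inconclusive means readout between -30 and a set limit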
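Compounds are pinned in duplicate onto adhered PC3M cells stably expressing GFP-tagged PTB and incubated 16 h at 37 C. Cells are then fixed, nuclei stained with Hoechst, and PNC-positive cells counted.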
IMPase Li cell: membrane-permeable IMPase blocker, potentiated with lithium. actives 0.35% (n = 210,000). Potency, µM (highest dose often 59.4 µM), hits mostly inhibitors. AID 1457. CHO-M1 cells, IP1 TR-FRET (IP-One), carbachol + lithium;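 further: IP1 builds up when IMPase is blocked and the TR-FRET signal falls; nearly all actives have a fitted effect of over 50% in size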
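CHO cells stably expressing M1 receptor (2000/well, cultured 16–30 h) treated 30 min at 37C with compound plus low lithium. Cytosolic IP1 by TR-FRET (665/620 ratio and 620 channel) after 10 min lysis; AC50 by Hill fit.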
NPSR antag: antagonists of human neuropeptide S receptor cAMP signaling | Q6W5P4 | CHO-NPSR cells, cAMP TR-FRET, antagonist mode | Potency, µM (titrated, usually from 38.3 µM), usual class: inhibitors | actives 1% (n = 220,000) | AID 1461; further: nearly all actives have a fitted effect of over 50% in size
Of the large screens only hits and unclear results are named; the others gave an inactive call. Unless noted, the call rests on the fitted dose curve; in most records, active means well fitted curve in the direction sought with a large enough effect; inconclusive means small, poorly fitted or top-dose-only effect, or another doubt; inactive means no such curve, though single readings can be large; an effect the other way counts as inactive or inconclusive.

Cc1nn(-c2ccccc2)c(N2CCCC2)c1/C=N/NC(=S)Nc1ccccc1F	HttQ103 aggreg inconclusive, PNC assembly inh -86 (no result: IMPase inh)
CC(Sc1cccc2cccc(C(=O)O)c12)C(=O)O (stereo not drawn)	none
CN(c1ccccc1)S(=O)(=O)c1ccc(NC(=O)c2ccc(-c3ccccc3)cc2)cc1	HttQ103 aggreg 13µM
Cc1ccc(NC(=O)CSc2nc3ccccc3c(=O)n2CCCC(=O)N2CCCC2)cc1	PNC assembly inh inconclusive
N[C@H](CC(=O)O)C(=O)O	none (no result: PNC assembly inh, NPSR antag)
C=CCN(CC=C)C(=S)NC(=O)c1ccc(OC)c(Br)c1	PNC assembly inh -86
C/C(=C(/CCO)SS/C(CCO)=C(\C)N(C=O)Cc1cnc(C)nc1N)N(C=O)Cc1cnc(C)nc1N	none (no result: IMPase inh, PNC assembly inh, IMPase Li cell, NPSR antag)
COc1cccc(-c2cc(C(=O)N3CCCCCC3)no2)c1	PNC assembly inh -108, NPSR antag inconclusive
Cn1c(CCNC(=O)c2ccco2)nc2cc(NC(=O)C3CCCCC3)ccc21	PNC assembly inh -114
COc1ccc(CCCO[C@@H](Cn2ccnc2)c2ccc(OC)cc2)cc1	none (no result: HttQ103 aggreg, PNC assembly inh, NPSR antag)
CCCOc1ccc(C(=O)NNC(=S)NC(=O)c2cc(-c3ccc(Cl)cc3)nc3ccccc23)cc1	none
CCc1ccc(C2=NN(S(C)(=O)=O)C(c3cccs3)C2)cc1 (stereo not drawn)	PNC assembly inh -100
Cn1c(=O)c2c(nc(CN3CCN(C(c4ccccc4)c4ccccc4)CC3)n2CC(N)=O)n(C)c1=O	none
OC1(c2ccc(Cl)cc2)CN(c2ccccc2)C2=[N+]1CCS2 (stereo not drawn)	NPSR antag 10µM (no result: IMPase inh, PNC assembly inh)
Cc1ccc(Cl)cc1N1CCN(C(=O)CSc2nnc3n2C(C)(C)Cc2ccccc2-3)CC1	HTT ATP protect inconclusive, HttQ103 aggreg 7.94µM, NPSR antag inconclusive
O=C1C(Cl)=C(N2CCCCC2)C(=O)N1Cc1ccccc1	PNC assembly inh -104 (no result: IMPase inh)
O=[N+]([O-])c1ccc(-c2nnc(-c3ccccc3)c(NCCCO)n2)cc1	PNC assembly inh -85 (no result: HTT ATP protect, IMPase inh)
O=C(CCSc1nnc2scc(-c3ccccc3)n12)NCc1ccc2c(c1)OCO2	none
C[C@@H](C(=O)O)c1ccc(C(=O)c2ccccc2)s1	none (no result: PNC assembly inh, NPSR antag)
CC(C(=O)Nc1sc2c(c1C(=O)NCC1CCCO1)CCC2)N1C(=O)c2ccccc2C1=O (stereo not drawn)	HttQ103 aggreg inconclusive, PNC assembly inh inconclusive
CNc1nc(SCc2ccccc2Cl)nc2c1CCCC2	HttQ103 aggreg 10µM
CCC1=C2CC[C@H]3C(=O)N(CC)C(=O)[C@H]3[C@H]2[C@@]2(Cc3ccccc3)C(=O)N(CCOC)C(=O)N2C1=O	none (no result: IMPase inh, HttQ103 aggreg, PNC assembly inh, NPSR antag)
O=C(CN1CCCCC1)N1CCCc2c1c(=O)oc1ccc(OCc3ccccc3)cc21	HTT ATP protect 3.2µM, HttQ103 aggreg inconclusive
c1ccc(-c2csc3ncnc(N4CCOCC4)c23)cc1	none (no result: IMPase inh, PNC assembly inh)
O=c1[nH][nH]c(=S)n1-c1ccccc1C(F)(F)F	none (no result: IMPase inh, PNC assembly inh, IMPase Li cell)
Cc1c(C(=O)Nc2ccc(OC(F)(F)F)cc2)sc2nc3n(c(=O)c12)CCC3	none
CCOc1c(Br)cc(CNc2ccc3c(c2)OCCO3)cc1OC	PNC assembly inh -98, NPSR antag inconclusive
COc1ccccc1C(=O)Nc1nc(-c2ccc(S(=O)(=O)N3CCOCC3)cc2)cs1	HttQ103 aggreg 2.5µM, NPSR antag inconclusive
O=P(c1ccccc1)(c1ccccc1)c1nc(-c2ccc(Cl)cc2)oc1N1CCOCC1	NPSR antag 10µM (no result: IMPase inh, PNC assembly inh)
N[C@@H](C(=O)O)[C@H](O)C(=O)O	none (no result: IMPase inh, HttQ103 aggreg, PNC assembly inh, IMPase Li cell, NPSR antag)
C[N+](C)(CC#Cc1ccccc1)CC(=O)c1ccc(Cl)cc1	PNC assembly inh -90 (no result: IMPase inh)
CCN(CC)CCCC(C)Nc1c2ccc(Cl)cc2nc2ccc(OC)cc12 (stereo not drawn)	NPSR antag 10µM (no result: IMPase inh, HttQ103 aggreg, PNC assembly inh)
CC(=O)Nc1ccc(NC(=O)C(C)OC(=O)C2CCN(S(=O)(=O)c3cccs3)CC2)cc1 (stereo not drawn)	none (no result: IMPase inh, PNC assembly inh, IMPase Li cell)
NC1=NS(=O)(=O)NC1c1ccc(F)cc1 (stereo not drawn)	HTT ATP protect 3.5µM (no result: IMPase inh, PNC assembly inh)
